EBV LMP1 NFkB: inhibitors of Epstein-Barr LMP1-induced NF-kappaB reporter; LMP1-induced NF-kappaB luciferase reporter cells, luminescence; inhibition, % at 12.5 µM; 0.69% of 350,000 active; AID 504558; in the data active means inhibition above about 41%;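 further: 0% = neutral control wells and 100% = reference inhibitor control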
TROY NFkB inh: TROY signaling inhibition | Q293 LMP1-TROYcd NF-kB luciferase reporter, 4 h | inhibition, % at 10 µM | 0.98% of 360,000 active | AID 1347056;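 active means compounds whose plate-normalised and pattern-corrected inhibition of the luciferase reporter signal at the single screening dose is 50% or more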
HSF1 inh: HSF1 inhibition; NIH3T3-HGL HSE-luciferase, MG132-induced, luminescence 8 h; stronger effect = lower value; activity change, negative = inhibition, % at 7.5 µM (by protocol); 0.77% of 300,000 active; AID 2098;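 active means more than half of replicate wells show activity change below -50%, luminescence cut by over half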;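 further: luciferase reports HSF-1 transcriptional activity via heat shock element; 0% = median of DMSO wells and -100% = zero luminescence signal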
TWEAK Fn14 block: TWEAK-Fn14 signaling inhibition | AID 1159606 | 2% of 360,000 active | TWEAK-stimulated Fn14 reporter cells, luciferase luminescence, 8 h | inhibition, % at 10 µM; in the data active means inhibition above about 50%
HSP90 inh: blocks HSP90-mediated luciferase refolding in reticulocyte lysate; 0.91% of 290,000 active; Rabbit reticulocyte lysate, luciferase refolding luminescence, 3 h; inhibition, % at 5.6 µM;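 active means inhibition above the screen-wide mean plus 3 SD, computed separately per campaign, cut at about 16% in these data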;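 further: 0% = DMSO wells and 100% = 60 µM geldanamycin wells; inhibitors lower the luminescence because luciferase stays unfolded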
HSF1 activator: increases HSF-1 driven luciferase reporter signal; NIH3T3-HGL HSF-1 luciferase reporter, MG132, 8 h; 100% = twice DMSO control signal; activation, % at 9 µM; 1.7% of 300,000 active; AID 504408;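 active means mean replicate activation of at least 50% with a set share of replicates each reaching 50%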;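 further: 0% = median of the neutral control wells and 100% = twice that signal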
Active calls of the source: *; ? = inconclusive; . = no result shown. In the library only some 4.7% were active in any assay of this set; here they are far more common.

SMILES	EBV LMP1 NFkB	TROY NFkB inh	HSF1 inh	TWEAK Fn14 block	HSP90 inh	HSF1 activator
COc1ccc(C(C#N)=C2C=C(Cl)C(=NO)C=C2Cl)cc1	5	42	.	75*	.	.
COc1ccc(-c2cc3nc(NCc4ccc(NC(C)=O)cc4)n(C)c(=O)c3s2)cc1OC	.	19	.	-38	.	.
COc1ccc(S(=O)(=O)Nc2ccccc2C(=O)Nc2nc(-c3ccc(F)cc3)cs2)cc1OC	3	59*	-8	92*	-9	-16
Cc1nnc(SCC(=O)Nc2ccc(O)cc2)c2ccccc12	17	-13	8	18	-3	14
Cc1ccc(C)c(NC(=O)CS(=O)(=O)c2cn(C)c3ccccc23)c1	2	1	29	10	1	54*
O=C(O)c1cccc(NC(=S)N/N=C/c2cccnc2)c1	-2	-53	-60*	-15	-2	-62
O=C(NNc1nc(-c2ccccc2)cs1)c1ccccc1	17	-43	-2	13	1	-10
O=C(Nc1ccc([N+](=O)[O-])cc1)c1cncc(Br)c1	43*	-26	-7	10	4	10
CC(C)(C)OC(=O)N1CCCC(C(=O)Nc2cccc(C(=O)NCCc3ccccc3)c2)C1 (stereo not given)	-13	-52	.	100*	.	.
CCOC1=C2CN(S(=O)(=O)c3ccc(C)cc3)[C@@H](c3ccccc3)C[C@H]2[C@H]2C(=O)N(c3ccccc3)C(=O)[C@H]2C1	.	8	.	16	.	.
Cc1ccc(C)c(NC2=C(Cl)C(=O)OC2OC(=O)c2ccco2)c1 (stereo not given)	-1	-1	17	59*	1	30
CCNc1oc(COc2cccc(C)c2)nc1C#N	-21	-49	11	-45	-2	3
O=C(NCc1ccc(C(F)(F)F)cc1)C1CC(c2ccc(C(F)(F)F)cc2)=NO1 (stereo not given)	1	30	-5	22	.	-1
CC1(C(=O)NS(=O)(=O)c2cccc(C#N)c2)CCN1C(=O)C1(c2ccccc2)CC1 (stereo not given)	.	-12	.	0	.	.
N#C/C(=C\c1ccccc1[N+](=O)[O-])C(=O)NCc1ccccc1	-4	-17	6	-3	0	31
CSCCC(NS(=O)(=O)c1cccc(C(F)(F)F)c1)C(=O)N1CCN(C(=O)c2ccco2)CC1 (stereo not given)	-9	-4	.	-14	.	.
COc1ccc(CNC(=O)c2c(C)nc3ccccn23)cc1	4	-1	1	10	2	5
O=C(/C=C/c1cccs1)NC(=S)Nc1ccc(S(=O)(=O)Nc2ccccc2C(F)(F)F)cc1	4	52*	5	9	-3	47
COc1ccc(CNc2nn3c(-c4cccc(C(=O)N(C)C)c4)cnc3s2)cc1	.	50*	.	81*	.	.
CCCc1nn(C)c(C(=O)Nc2cccc(C)c2)c1Cl	-9	24	-37	35	10	-44
C=CCOc1ccc(/C=N/N2C(=O)C(CC(=O)Nc3ccc(F)cc3F)SC2=NC)cc1 (stereo not given)	-17	-22	29	-12	-4	54*
COc1ccc(C2=Nn3c(nnc3-c3ccccc3Cl)SC2)cc1OCC1CC1	12	61*	.	32	.	.
CCOC(=O)[C@]12CCC=C1N(Cc1ccco1)C(=O)[C@H](CC(=O)NCC1CCCCC1)C2	.	0	.	3	.	.
CC(C)CN(C(=O)COC(=O)C12CC3CC(CC(C3)C1)C2)c1c(N)n(Cc2ccccc2)c(=O)[nH]c1=O	-8	21	-4	55*	.	-4
O=C1c2cccc(OCC(=O)N3CCCc4ccccc43)c2CCN1Cc1ccccc1	15	-5	6	6	0	9
SMILES	EBV LMP1 NFkB	TROY NFkB inh	HSF1 inh	TWEAK Fn14 block	HSP90 inh	HSF1 activator
O=C(CNS(=O)(=O)c1cccc(Cl)c1)OCc1csc(-c2ccccc2)n1	-1	-53	-3	4	2	21
COc1ccc2c(c1)C1=C(CC2)C(c2ccc(C)cc2)NC(=S)N1 (stereo not given)	0	-28	6	17	2	6
COC(=O)c1c[nH]c2c1-c1cc(C(=O)OCc3ccccc3)n(S(=O)(=O)c3ccc(C)cc3)c1C(=O)C2=O	1	57*	.	99*	.	.
O=S(=O)(Nc1nc2ccccc2nc1Cl)c1ccc(Cl)cc1	-1	4	1	-3	-2	3
COc1ccc(-c2coc3c(C(=O)NCc4ccc(OC)c(OC)c4)cccc23)c(C)c1	.	44	.	63*	.	.
Nc1nc(N)nc(-c2cc(Cl)ccc2Cl)n1	84*	-4	-4	-32	.	-23
O=C(CCCc1ccccc1)N1CCc2ccccc21	-48	-26	30	12	5	59*
C=C(C)CN(CC)c1nc(N)c(C#N)c(CC#N)c1C#N	-9	-60	69	-13	1	75*
C/C(=N\NC(=O)c1ccc(CN2CCc3ccccc3C2)cc1)c1ccccc1O	34	38	15	83*	3	?
Cc1cc(F)ccc1C(O)c1ncc(-c2cccc(F)c2)[nH]1 (stereo not given)	.	9	.	24	.	.
COC(=O)c1ccccc1NC(=S)NC(=O)c1ccccc1	5	.	1	84*	-5	27
COc1ccc(N(CC(=O)NC2CC3CCC2C3)S(=O)(=O)c2ccccc2)cc1Cl (stereo not given)	-3	11	1	91*	-1	1
Fc1cccc(C2NN=C(c3ccccc3)S2)c1 (stereo not given)	5	5	25	37	8	61*
CCc1ccc(C(=O)NC(CCSC)C(=O)OC)cc1 (stereo not given)	4	-17	-81*	0	1	-84
CC1(C)Cc2c(C#N)c(NCCO)nc(-c3ccco3)c2CO1	-4	-17	-52*	-8	1	-58
O=c1oc2ccc(Br)cc2cc1S(=O)(=O)c1ccc(F)cc1	3	17	-2	91*	0	-6
COc1ccc(CN(C)CCCn2cnc3c(SC)ncnc32)cc1OC	-1	2	.	14	.	.
CC(=O)c1ccc(NC(=O)Cn2cnc(S(=O)(=O)N3CCCCC3)c2)cc1	2	-19	5	2	1	-6
C[C@@H]1C[C@@H]2OC(=O)[C@]3(C)[C@H]2[C@@H](OC3(C)O)[C@]2(C)C(=O)C=C[C@H]12 (stereo not given in full)	-3	10	3	2	.	1
Cc1cccc(NC(=O)Nc2ccc(Cl)c(Cl)c2)n1	-25	18	47	58*	3	?
COc1ccc(/C=C/C(=O)c2ccc([N+](=O)[O-])o2)cc1OC	.	.	39	.	.	?
Cc1ccccc1-c1csc(C(O)c2ccccc2)n1 (stereo not given)	.	-52	.	-1	.	.
Cc1ccc(S(=O)(=O)N2C[C@H]3N(C(=O)OC(C)C)N(C(=O)OC(C)C)C[C@H](OC(=O)NCc4ccco4)[C@@]3(O)C2)cc1	-3	-8	.	4	.	.

Screening data (PubChem BioAssay)
